The nature of experiment [1]: resazurin metabolic signal in HepG2 cells – cell-based, resazurin fluorescence, 24 h, PK04 Diversity Set, profiling panel (AID 1172). Note: test concentration not given here. The note with it: HepG2 viability, higher = more signal. For orientation: Resazurin is reduced to fluorescent resorufin, in cell work by metabolically active cells.
Experiment [2] is described as follows: budding yeast growth changes without added modifier – OD600, strain BY4716, 24 h, basal condition, primary screen (AID 1173). To be noted: S. cerevisiae BY4716 growth, OD600, 24 h; higher = more signal, called active from +8 up or from −8 down.
The nature of experiment [3]: viability profiling in MM1S myeloma cells – cell-based, resazurin fluorescence, basal, 24 h, PK04 Diversity Set, profiling panel (AID 1174).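 Note: MM1S multiple myeloma cell line; test concentration not given here.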 To be noted: higher = more signal, called active from +8 up or from −8 down.
Experiment [4] addresses Dihydroorotate dehydrogenase (quinone), mitochondrial (Plasmodium falciparum (isolate 3D7)) (UniProt Q08210). In words: inhibition of P. falciparum DHODH – biochemical, C-terminal His tag, absorbance 600 nm, primary screen (AID 1175).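 Note: recombinant parasite enzyme with a five histidine tag at its C terminus; test concentration not given here.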 The note with it: PfDHODH enzyme, DCIP absorbance 600 nm; higher = more signal, called active from +8 up or from −8 down.
Experiment [5] can be described thus: inhibition of PAO1 biofilm formation – strain PAO1, LB-PBS medium, absorbance 600 nm, primary screen (AID 1176). Note: test concentration not given here. The note with it: P. aeruginosa PAO1 growth/biofilm, A600, 12 h; higher = more signal.
Experiment [6] in a line: growth modulation of vineyard yeast isolate – strain RM11-1a, OD600, basal, 24 h, primary screen (AID 1177).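 Note: cultures grown under basal conditions with no added stressor; test concentration not given here.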 The note with it: S. cerevisiae RM11-1a growth, OD600, 24 h; higher = more signal, called active from +8 up or from −8 down.
A short description of experiment [7]: growth of efflux-deficient E. coli DRC39 – strain DRC39, OD650, 24 h, E. coli filamentation inducers, primary screen (AID 1178).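 Note: growth measured as culture turbidity by optical density at 650 nm; test concentration not given here.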 To be noted: E. coli DRC39 acrAB, higher = more signal, called active from +8 up or from −8 down.
The nature of experiment [8]: growth of efflux-deficient E. coli DRC39 – strain DRC39, OD650, 48 h, E. coli filamentation inducers, primary screen (AID 1179).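 Note: screen aims at cell division blockers that make cells filament.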 The note with it: E. coli DRC39 delta-acrAB growth, higher = more signal, called active from +8 up or from −8 down.
A short description of experiment [9]: viability profiling in RPMI8226 myeloma cells – cell-based, resazurin fluorescence, basal, 24 h, PK04 Diversity Set, profiling panel (AID 1180).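 Note: RPMI8826 multiple myeloma cell line at 5000 cells per well; test concentration not given here.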 The note with it: higher = more signal.
The target in experiment [10] is E3 ubiquitin-protein ligase XIAP (Homo sapiens) (UniProt P98170). In words: small molecules binding XIAP protein – biophysical, small-molecule microarray, fluorescence 635 nm, primary screen (AID 1181).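 Note: score merges 667 nm emission and signal to noise over triplicate slides.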 To be noted: higher = more signal.

Drawing on PubChem BioAssay, this text covers z-score and composite z-score for 13 compounds.

Activity calls are given as the source filed them. Unless noted, the rule behind the calls is not given here.

Chain of Dihydroorotate dehydrogenase (quinone), mitochondrial (Plasmodium falciparum (isolate 3D7)) (Q08210 whole entry, looked up): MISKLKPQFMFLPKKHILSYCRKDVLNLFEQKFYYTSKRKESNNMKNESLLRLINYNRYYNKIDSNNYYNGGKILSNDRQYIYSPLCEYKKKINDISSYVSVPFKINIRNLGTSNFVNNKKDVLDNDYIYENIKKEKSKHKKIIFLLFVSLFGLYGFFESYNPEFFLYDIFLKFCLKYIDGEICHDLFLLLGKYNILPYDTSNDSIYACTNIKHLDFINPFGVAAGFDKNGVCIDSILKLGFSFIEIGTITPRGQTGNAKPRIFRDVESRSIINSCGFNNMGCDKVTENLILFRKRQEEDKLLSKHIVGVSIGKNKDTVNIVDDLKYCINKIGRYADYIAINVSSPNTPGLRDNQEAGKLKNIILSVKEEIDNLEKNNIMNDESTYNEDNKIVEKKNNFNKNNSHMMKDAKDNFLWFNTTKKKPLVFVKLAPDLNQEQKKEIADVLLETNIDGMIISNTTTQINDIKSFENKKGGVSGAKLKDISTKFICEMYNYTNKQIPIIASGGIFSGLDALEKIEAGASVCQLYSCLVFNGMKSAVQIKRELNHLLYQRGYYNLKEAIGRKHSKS
Chain of E3 ubiquitin-protein ligase XIAP (Homo sapiens) (P98170 whole entry, looked up): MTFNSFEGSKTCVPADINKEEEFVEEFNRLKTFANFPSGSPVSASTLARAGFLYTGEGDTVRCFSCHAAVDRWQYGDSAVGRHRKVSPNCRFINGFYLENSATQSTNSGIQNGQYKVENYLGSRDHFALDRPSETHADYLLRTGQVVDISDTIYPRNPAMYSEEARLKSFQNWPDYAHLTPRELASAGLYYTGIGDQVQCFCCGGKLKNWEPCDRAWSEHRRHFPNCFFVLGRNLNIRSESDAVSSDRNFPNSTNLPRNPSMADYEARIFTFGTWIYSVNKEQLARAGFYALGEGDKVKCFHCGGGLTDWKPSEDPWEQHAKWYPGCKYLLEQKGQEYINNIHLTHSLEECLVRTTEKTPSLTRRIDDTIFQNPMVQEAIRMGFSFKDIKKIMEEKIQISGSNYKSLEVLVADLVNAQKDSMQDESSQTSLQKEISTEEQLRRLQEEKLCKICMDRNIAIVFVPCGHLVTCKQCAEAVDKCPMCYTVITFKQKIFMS

As to `COCCCNC(=O)[C@@]1(Sc2ccc(C)cc2)CC(=O)N(Cc2ccccc2)[C@@H]1c1ccc(CO)cc1I`, the z-score in experiment [1] is 0.121; in experiment [2] it was -3.62 (inactive); in experiment [3], -2.46 (inactive); in [5], -0.549 (inactive); in [6] it was -1.02 (inactive); in [7] it was 0.283 (inactive). In addition, the results for the z-score in experiment [8] and in [9] were 0.264 (inactive) and -1.78, respectively. Besides, the composite z-score in experiment [4] was -0.666 (inactive); in experiment [10], 0.106.
Take `CC(=O)OC[C@H]1O[C@@H](ON=C(C)CCN2CCc3nc(-c4ccccc4)c(-c4ccccc4)cc3C2)[C@H](OC(C)=O)[C@@H](OC(C)=O)[C@@H]1OC(C)=O`: the z-score was -0.182 in [1]; -0.909 (inactive) in experiment [2]; -0.653 (inactive) in [3]; 0.0039 (inactive) in experiment [5]; -0.127 (inactive) in experiment [6]; -1.11 (inactive) in experiment [7]. The figures for the z-score in experiment [8] and in experiment [9] were -2.14 (inactive) and -0.323, respectively. Also, the composite z-score in [4] was -0.24 (inactive); in experiment [10], 0.0819.
Consider `O=C1O[C@@H](c2ccccc2)[C@@H](c2ccccc2)N2[C@@H](c3ccc(O)cc3)[C@]3(C(=O)Nc4ccccc43)[C@@H](C(=O)O)[C@H]12`, for which the z-score was -0.253 in experiment [1]; -0.922 (inactive) in [2]; -0.14 (inactive) in [3]; 0.697 (inactive) in [5]; -0.472 (inactive) in experiment [6]; -0.0134 (inactive) in experiment [7]. Besides, the z-score was -0.831 (inactive) in experiment [8] and 0.393 in [9]. Besides, the figures for the composite z-score in [4] and in [10] were -1.42 (inactive) and 0.125, respectively.
Turning to `CC(=O)OC[C@H]1O[C@H](CCON=C[C@@H](C)[C@H](OCc2ccccc2)C(C)C)C=C[C@@H]1OC(C)=O`, the z-score in [1] was -0.374; in experiment [2] it was 0.604 (inactive); in experiment [3], -0.81 (inactive); in experiment [5], 0.0039 (inactive); in experiment [6] it was -0.399 (inactive); in experiment [7] it was -0.983 (inactive). In addition, the values for the z-score in experiment [8] and in [9] were -2.1 (inactive) and -0.429, respectively. The values for the composite z-score in experiment [4] and in experiment [10] were -0.64 (inactive) and -0.215, respectively.
Turning to `CO[C@H]1COC(=O)[C@H](C)COC(=O)CC=C[C@@H](C)[C@H](OC)COC(=O)CC=C[C@@H]1C`, the z-score in experiment [1] is -0.194; in [2], -0.754 (inactive); in experiment [3], -0.152 (inactive); in [5], -0.167 (inactive); in experiment [6], -0.192 (inactive); in [7], 0.778 (inactive). The z-score in experiment [8] is 0.804 (inactive); in experiment [9], 0.129. Also, the results for the composite z-score in experiment [4] and in experiment [10] were -0.365 (inactive) and -0.0117, respectively.
For the compound `CCCC=C(CCC)[C@@H](NC(=O)c1ccc(-c2ccccc2)cc1)c1ccc(C(=O)OC)cc1`, the z-score in [1] was 0.664; in experiment [2], 1.44 (inactive); in experiment [3] it was -0.438 (inactive); in experiment [5], -0.126 (inactive); in experiment [6], 1.23 (inactive); in [7] it was 0.0519 (inactive). The results for the z-score in experiment [8] and in [9] were -0.21 (inactive) and -0.361, respectively. Besides, the composite z-score is 0.407 (inactive) in [4] and 0.0512 in experiment [10].
With `Cc1ccc(S(=O)(=O)N[C@@H]2COC(=O)[C@H](C)COC(=O)CC=C[C@H]2C)cc1`, the z-score in [1] is 0.285; in experiment [2] it was 0.773 (inactive); in experiment [3] it was 0.222 (inactive); in [5], -0.601 (inactive); in [6], 1.3 (inactive); in experiment [7] it was -0.0401 (inactive). In addition, the results for the z-score in experiment [8] and in experiment [9] were -1.2 (inactive) and 0.242, respectively. Also, the values for the composite z-score in [4] and in experiment [10] were 0.576 (inactive) and -0.13, respectively.
Turning to `CCCCCN1CC=CC23O[C@@H]4C=CCOC(=O)[C@@H]4[C@H]2C(=O)N(C(CO)C(C)C)[C@@H]3C1=O` (stereo not given in full), the z-score in experiment [1] was 0.862; in experiment [2], 1.02 (inactive); in experiment [3] it was 0.111 (inactive); in experiment [5], 0.0126 (inactive); in experiment [6], 0.89 (inactive); in [7], -0.128 (inactive). Moreover, the values for the z-score in experiment [8] and in experiment [9] were -0.301 (inactive) and -0.0045, respectively. Besides, the figures for the composite z-score in experiment [4] and in experiment [10] were 0.204 (inactive) and 0.266, respectively.
For `COC(=O)[C@H](C)NC(=O)CCC1CC(OC(=O)NCCc2ccc(F)cc2)CC2(CCCC(COC(=O)NCC(c3ccccc3)c3ccccc3)O2)O1` (stereo not given in full), the z-score is 0.725 in experiment [1]; 0.718 (inactive) in experiment [2]; 0.476 (inactive) in experiment [3]; 0.0251 (inactive) in experiment [5]; 1.31 (inactive) in experiment [6]; 1.06 (inactive) in experiment [7]. Also, the values for the z-score in experiment [8] and in experiment [9] were 0.706 (inactive) and 0.809, respectively. Moreover, the composite z-score in [4] was -0.216 (inactive); in experiment [10], -0.323.
As to `C[C@@H]1C=CCC(=O)OC[C@H](C)C(=O)N[C@@H](C)C(=O)OC1`, the z-score was 0.29 in [1]; 0.128 (inactive) in experiment [2]; 0.617 (inactive) in experiment [3]; -0.537 (inactive) in [5]; 0.317 (inactive) in experiment [6]; 0.6 (inactive) in experiment [7]. The values for the z-score in [8] and in experiment [9] were 0.879 (inactive) and 0.361, respectively. Further, the figures for the composite z-score in experiment [4] and in experiment [10] were 0.474 (inactive) and -0.113, respectively.
Take `COc1ccc(O[C@H]2C=C[C@@H](c3ccccc3)O[C@@H]2COC(=O)N2CCCCC2)cc1`: the z-score in [1] is 0.54; in [2], 0.666 (inactive); in [3], 0.0872 (inactive); in [5] it was -0.139 (inactive); in [6], -0.499 (inactive); in experiment [7] it was 0.396 (inactive). The z-score was 0.349 (inactive) in [8] and 0.883 in experiment [9]. Moreover, the composite z-score in experiment [4] was 0.0964 (inactive); in experiment [10], -0.234.
For the compound `C=CC[C@@H]1C=C[C@H](ON=C2c3cc(OC)ccc3O[C@H](c3cccc(OC)c3)[C@H]2O)[C@@H](CO)O1`, the z-score was -1.38 in [1]; -0.903 (inactive) in [2]; -1.15 (inactive) in experiment [3]; 0.113 (inactive) in experiment [5]; -0.7 (inactive) in [6]; 0.57 (inactive) in experiment [7]. The values for the z-score in [8] and in experiment [9] were 0.741 (inactive) and -1.37, respectively. Further, the composite z-score in experiment [4] is -0.726 (inactive); in experiment [10] it was -0.0834.
Turning to `Cn1c(=O)n2n(c1=O)[C@H]1[C@H](O)[C@@H]3O[C@@H]3C(=NOC[C@@H](O)COCc3ccco3)[C@H]1CC2`, the z-score was -0.31 in [1]; -0.419 (inactive) in [2]; -0.877 (inactive) in [3]; 0.823 (inactive) in experiment [5]; -0.17 (inactive) in [6]; -0.157 (inactive) in experiment [7]. The figures for the z-score in experiment [8] and in experiment [9] were 0.317 (inactive) and -0.378, respectively. Also, the composite z-score is 0.0599 (inactive) in experiment [4] and -0.0382 in experiment [10].
